For 40 compounds, growth results are on record in PubChem BioAssay (NCI).

About 83,000 compounds went through this panel and 20% of them were active in at least one assay; those are over-represented in the sample as a whole.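 Values shown are percent growth following 48 h exposure of cells in 96-well plates to a single concentration of compound; below 10 was considered active.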 Active and inactive are the calls of the source.

The subject of the assay is MDA-MB-468 breast. Kind of assay: NCI-60 one-dose screen, 48 h (100 = growth as untreated, 0 = no growth, -100 = all killed). To be noted: 10 µM unless noted.
Turning to `O=S(=O)(Oc1ccc(-c2ccc3sccc3c2)cc1)c1ccccc1`, the growth was 85.2% (inactive).
As for `C=C1CCC2C3(C)COC(C)(C)OC3CCC2(C)C1C/C=C1/C(=O)OCC1Oc1ccccc1OC` (stereo not given), the growth was 60.6% (inactive).
For `COc1ccc(-n2c(/C=C/c3ccc(O)c(OC)c3)cc(/C=C/c3ccc(O)c(OC)c3)nc2=O)cc1`, the growth was 29% (inactive).
With `COC(=O)c1cccc(NC2=C(Cl)C(=O)c3nc(C)ccc3C2=O)c1` the figure was -71.3% (active); with `CC1(C)N=C(N)N=C(N)N1c1cc(Cl)ccc1Cl`, 53.5% (inactive).
`CC(C)(Sc1cc(C(C)(C)C)c(O)c(C(C)(C)C)c1)Sc1cc(C(C)(C)C)c(OC(=O)CCCC(=O)O)c(C(C)(C)C)c1`: the growth is 43.5% (inactive).
With `C/C(=N\Nc1ccc([N+](=O)[O-])cc1[N+](=O)[O-])c1ccc(Br)cc1` the figure was 108% (inactive).
With `CC[C@H]1[C@@H]2C=C[C@@H]3[C@H]4C/C=C\C(=O)NCCC[C@@H]5NC(=O)/C(=C(O)/C=C/[C@@H]4C[C@@H]3[C@H]2C[C@H]1C)C5=O` the figure was 76.8% (inactive); with `S=C(S)NCCc1c[nH]c2ccccc12`, 98.6% (inactive).
Consider `CCC(C)[C@@H]1NC(=O)[C@@H]2CCCN2C(=O)[C@H](Cc2ccccc2)NC(=O)[C@@H]2CCCN2C(=O)[C@H](Cc2ccccc2)NC(=O)[C@@H]2CCCN2C(=O)[C@H](Cc2ccccc2)NC1=O` (stereo not given in full), for which the growth was 116% (inactive).
With `CCc1ccccc1NC(=O)/C(C#N)=C/c1ccc(OC)cc1` the figure was 108% (inactive); with `OCc1cccc(F)c1`, 68.9% (inactive).
In the case of `COc1ccc(/C(=C/c2cc(OC)c(OC)cc2[N+](=O)[O-])C(=O)O)cc1`, the growth is 111% (inactive).
With `COc1cc(-c2ccc[nH]2)[nH]c1/C=C1\N=C(C)C(CC(=O)OCC(C)(C)C)=C1C` the figure was -79.2% (active); with `Cc1cc(CC(C)CC(C)(C)C)n(O)c(=O)c1` (stereo not given) (tested in a mixture with another compound), -7.41% (active).
Regarding `CN1CCN(c2ccc(Nc3nc(NCCCNS(=O)(=O)c4ccc(C(F)(F)F)cc4)c4sccc4n3)cc2)CC1`, the growth was -80.9% (active).
For `COc1cc(-c2nc3cc(Cl)c(Cl)cc3[nH]2)ccc1OCC(=O)N=Nc1c(O)[nH]c2ccc([N+](=O)[O-])cc12`, the growth was 4.59% (active).
The same measure for `CN(C)CCCNCc1ccc(-c2ccc(F)c(Cl)c2)o1`: -66.3% (active).
With `COCCn1cc(-c2nc(-c3cn(CCOC)c4ncccc34)cs2)c2ccccc21` the figure was -17.4% (active).
`CN1CCN(c2ccc(C(=O)/C=C/c3cc(F)cc(C(F)(F)F)c3)cc2)CC1`: the growth is 31.5% (inactive).
For the compound `CC1(C)[C@@H](O)CC[C@]2(C)[C@H]3CC[C@@H]4[C@H]5[C@H](C(=O)/C=C\c6ccccn6)CC[C@]5(O)CC[C@@]4(C)[C@]3(C)CC[C@@H]12`, the growth is 23.8% (inactive).
With `OC(c1ccccc1)(c1ccccc1)c1ccccc1-c1ccccc1` the figure was 69.1% (inactive); with `C#CCOc1ccc2ncnc(Nc3ccc(NC(=O)CCl)cc3)c2c1`, -57.7% (active).
Take `Nc1nc(-c2ccccc2Cl)cc(-c2ccc(Cl)cc2Cl)n1`: the growth is 18.6% (inactive).
Turning to `O=c1c2c(=NCCN3CCCC3)cc3c(=O)n(CCCN4CCOCC4)c(=O)c4c(-c5ccc(CN6CCCC6)cc5)cc(c(O)n1CCCN1CCOCC1)c2c4-3`, the growth is -58.1% (active).
Take `COc1ccccc1N1CCN(C(=O)c2ccc3nc(NC(=O)c4ccc(NCCc5ccccc5)c([N+](=O)[O-])c4)sc3c2)CC1`: the growth is 99.1% (inactive).
As to `Cc1cc2c(cc1[N+](=O)[O-])NC(CNC(C)C)CC2` (stereo not given), the growth was 83.3% (inactive).
As for `CN1CCN(Cc2ccc(NC(=O)c3cncc(C#Cc4cnccc4C(F)(F)F)c3)cc2C(F)(F)F)CC1`, the growth was 84.4% (inactive).
With `O=C(Oc1c(Cl)c(Cl)c(Cl)c(Cl)c1Cl)C1CCCN1C(=O)OCc1ccccc1` (stereo not given) the figure was 11.9% (inactive); with `COc1cc(-c2csc(NC(=O)c3cc(C(F)(F)F)cc(C(F)(F)F)c3)n2)cc(OC)c1OC`, 6.71% (active).
As to `COc1ccc(-c2cc(-c3cc(OC)ccc3OC)[nH]c(=O)c2C#N)cc1`, the growth is 37.9% (inactive).
Consider `COc1ccc2nc3ccccc3c(NCc3ccc(C)cc3)c2c1`, for which the growth was -18.6% (active).
The same measure for `Cc1ccc(C)n1/C=C/n1c(C)ccc1C`: 95.1% (inactive).
The same measure for `CCOC(=O)n1cc(C2=C(c3ccc(OC)c(OC)c3)COC2=O)c2ccccc21`: -41.8% (active); for `CC(=O)Oc1ccc(C(OC(C)=O)OC(C)=O)cc1`: 109% (inactive).
`COC(=O)[C@@H]1[C@H]2C[C@H]3c4[nH]c5cc(OC)ccc5c4CCN3C[C@@H]2C[C@H](OC(=O)/C=C/c2ccnc(OC)c2)[C@H]1OC`: the growth is 76.9% (inactive).
`C=C1C(=O)O[C@H]2[C@H]1CC/C(COC(=O)NCc1[nH]nc3ccccc13)=C\CC[C@@]1(C)O[C@@H]21`: the growth was 20.4% (inactive).
Turning to `CC1SC(c2ccc(Cl)cc2)N(CCc2cccs2)C1=O` (stereo not given), the growth is -38.4% (active).
With `NS(=O)(=O)c1ccc(Nc2cc(-c3ccccc3)nc(SCC(=O)c3ccccc3)n2)cc1` the figure was 99.3% (inactive); with `COc1cc2cc(Oc3ccc(NC(=O)Nc4cc(C(F)(F)F)cc(C(F)(F)F)c4)cc3)c(C)nc2cc1OCCN1CCOCC1`, -12% (active).
